Measured values reported in PubChem BioAssay (NCI).
About 79,000 compounds went through this panel and 15% of them were active in at least one assay; those are over-represented in the sample as a whole. A number with no mark means an inactive call. Calls of active or inactive are those of the source. No stated cut-off is given here; in the data, active means growth inhibition above about 70%; inactive means the rest.

Assays:
[1] = NCI Yeast Anticancer Drug Screen. Data for the rad50 strain (AID 155);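 further: 0% = growth of vehicle-only cultures of the same strain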; settings: S. cerevisiae rad50 strain growth inhibition, hits give high values
How it was run: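 Yeast carrying a defined DNA repair defect were exposed to test compounds, and growth was compared with vehicle-treated controls to give percent inhibition.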

[2] = NCI Yeast Anticancer Drug Screen. Data for the mec2-1 strain (AID 157); settings: S. cerevisiae mec2-1 strain, hits give high values
How it was run: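 Using mec2-1 yeast: add compound, measure growth, express inhibition versus vehicle-treated cultures.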

[3] = NCI Yeast Anticancer Drug Screen. Data for the sgs1 mgt1 strain (AID 161);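 further: 0% = growth of cultures given vehicle only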; settings: S. cerevisiae sgs1 mgt1 strain, hits give high values
How it was run: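 Percent growth inhibition was derived by comparing compound-exposed mutant yeast with vehicle-exposed cultures. The strain carries alterations in DNA damage repair.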

[4] = NCI Yeast Anticancer Drug Screen. Data for the bub3 strain (AID 167); settings: S. cerevisiae bub3 mutant strain, hits give high values
How it was run: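 Compounds were applied to a genetically altered yeast strain carrying a cell-cycle control defect. Growth inhibition was scored against vehicle-treated controls.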

[5] = NCI Yeast Anticancer Drug Screen. Data for the mlh1 rad18 strain (AID 175); settings: S. cerevisiae mlh1 rad18 strain growth inhibition, hits give high values
How it was run: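 Steps: expose repair-defective yeast to compound; measure growth; express inhibition against vehicle-treated controls.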

[6] = NCI Yeast Anticancer Drug Screen. Data for the cln2 rad14 strain (AID 165);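 further: 0% = growth equal to vehicle treated cultures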; settings: S. cerevisiae cln2 rad14 strain, hits give high values
How it was run: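 Yeast strain cln2 rad14, bearing defects in cell cycle control and DNA repair, serves as the test system; values reflect growth inhibition compared with vehicle.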

[7] = at 5.0 µM (retest, dose inferred, filed as 0.5)
[8] = at 50.0 µM (retest, dose inferred, filed as 5.0)

Row | SMILES | growth inhibition [1, 7] | growth inhibition [1, 8] | growth inhibition ([1]; at 50.0 µM) | growth inhibition [2, 7] | growth inhibition [2, 8] | growth inhibition ([2]; at 50.0 µM) | growth inhibition [3, 7] | growth inhibition [3, 8] | growth inhibition ([3]; at 50.0 µM) | growth inhibition [4, 7] | growth inhibition [4, 8] | growth inhibition ([4]; at 50.0 µM) | growth inhibition [5, 7] | growth inhibition [5, 8] | growth inhibition ([5]; at 50.0 µM) | growth inhibition [6, 7] | growth inhibition [6, 8] | growth inhibition ([6]; at 50.0 µM)
1 | CCN1/C(=C/C(C)=C/c2sc3ccc4ccccc4c3[n+]2CC)Sc2ccc3ccccc3c21 | 28% | 30% | 79.8% (active) | 30% | 36% | 82% (active) | -7% | 42% | 81.7% (active) | 43% | 10% | 73.2% (active) | 41% | 35% | 69.9% | – | – | –
2 | Cc1cc2cccnc2c2ncccc12 | 34% | 98% (active) | 99% (active) | 9% | 99% (active) | 99.2% (active) | 5% | 98% (active) | 99.1% (active) | – | – | – | 25% | 99% (active) | 98.7% (active) | -9% | 98% (active) | 97.5% (active)
3 | Cc1nc([N+](=O)[O-])c(Sc2nncc(-c3ccccc3)n2)n1C | 8% | 34% | 97.3% (active) | 4% | 38% | 97.5% (active) | 7% | 28% | 95% (active) | 1% | 21% | 97.6% (active) | 8% | 43% | 97.5% (active) | -5% | 9% | 93% (active)
4 | CCCCCCCCCCCC[n+]1ccc2ccccc2c1 | 97% (active) | 99% (active) | 99.6% (active) | 99% (active) | 100% (active) | 99.7% (active) | 98% (active) | 99% (active) | 99.2% (active) | 99% (active) | 99% (active) | 99.5% (active) | 98% (active) | 100% (active) | 99.5% (active) | – | – | –
5 | Oc1cc(Cl)ccc1Cc1ccc(Cl)cc1O | 97% (active) | 100% (active) | 99.8% (active) | 99% (active) | 100% (active) | 99.7% (active) | 98% (active) | 100% (active) | 99.6% (active) | 99% (active) | 100% (active) | 99.6% (active) | 96% (active) | 96% (active) | 99.7% (active) | 98% (active) | 94% (active) | 99.5% (active)
6 | Fc1ccc(NCCS)cc1 | -18% | 90% (active) | 85.2% (active) | -27% | 95% (active) | 87.8% (active) | -18% | 61% | 79.1% (active) | 10% | 93% (active) | 86.9% (active) | -31% | 90% (active) | 84.3% (active) | – | – | –
7 | COc1ccc2nc3cc([N+](=O)[O-])ccc3c(NNc3ccccc3)c2c1 | -2% | -5% | 62.2% | 5% | -4% | 1.7% | -2% | -13% | 49.1% | – | – | – | 0% | -11% | 60.8% | 3% | -12% | 29.7%
8 | CC(C)(C)c1ccc(CCO)cc1 | -10% | 7% | 33.5% | -2% | -4% | 5.35% | -3% | -5% | 12.2% | – | – | – | -5% | 2% | 19.9% | -2% | -4% | -8.05%
9 | CC1(c2ccc(O)cc2)CCC(C(C)(C)c2ccc(O)cc2)CC1 (stereo not drawn) | 41% | 99% (active) | 90.5% (active) | 46% | 100% (active) | 91.9% (active) | 80% (active) | 97% (active) | – | 89% (active) | 96% (active) | – | 44% | 100% (active) | 91.1% (active) | 60% | 97% (active) | –
10 | CC(/C=N/NC(N)=S)Cc1ccc(C(C)C)cc1 (stereo not drawn) | 28% | 82% (active) | 91.3% (active) | 45% | 74% (active) | 92.5% (active) | 98% (active) | 97% (active) | – | 99% (active) | 97% (active) | – | 32% | 74% (active) | 91.1% (active) | 98% (active) | 98% (active) | –
11 | CCCCCCCCCCCC[N+]1(CCCCCCCCCCCC)CCCC(C)C1 (stereo not drawn) | 99% (active) | 99% (active) | 88.8% (active) | 100% (active) | 94% (active) | 91.3% (active) | 100% (active) | 99% (active) | 91.1% (active) | – | – | – | 99% (active) | 99% (active) | 88.7% (active) | 99% (active) | 99% (active) | 88.1% (active)
12 | O=C1C=CC(=O)N1c1cc(Cl)c(Cl)cc1Cl | 32% | 86% (active) | 91.6% (active) | 51% | 98% (active) | 27.1% | 101% (active) | 100% (active) | – | 101% (active) | 100% (active) | – | 32% | 99% (active) | 91.5% (active) | 89% (active) | 100% (active) | –
13 | C/C(=N/NC(N)=S)c1ccc(C)cc1 | -4% | 40% | 69% | -4% | 6% | 3.5% | -5% | 2% | 40.2% | – | – | – | -4% | 20% | 66.1% | -11% | -22% | 2.3%
14 | Cc1c(O)ccc(SC#N)c1C | -7% | 82% (active) | 88.5% (active) | 2% | 74% (active) | 83.8% (active) | 7% | 75% (active) | 86.7% (active) | -3% | 84% (active) | 87.5% (active) | -1% | 87% (active) | 88.5% (active) | 29% | 85% (active) | 84% (active)
15 | COc1ccc2c(c1OC)OCC(CN(C)C)C2=O (stereo not drawn) | -20% | 98% (active) | 97% (active) | 2% | 99% (active) | 99.3% (active) | 23% | 98% (active) | 99% (active) | 1% | 99% (active) | 93.9% (active) | -4% | 98% (active) | 99.2% (active) | 5% | 99% (active) | 96.3% (active)
16 | CC1(C)OCC(COC(c2ccccc2)(c2ccccc2)c2ccccc2)O1 (stereo not drawn) | -7% | 14% | 21.1% | -6% | 12% | 4.65% | -9% | 2% | -0.5% | -2% | 63% | 40.2% | -5% | 28% | 43.6% | -4% | 16% | -33%
17 | O=C(O)c1cc2c(s1)C(=O)c1sccc1C2=O | 37% | 75% (active) | 71.5% (active) | 33% | 69% | 57.6% | 39% | 66% | 72% (active) | 36% | 79% (active) | 71.2% (active) | 39% | 79% (active) | 92.8% (active) | – | – | –
18 | COc1ccc(/C=C2/C(=O)ON=C2C)cc1 | 12% | 10% | 76% (active) | 5% | 41% | 45.8% | -6% | 29% | 41.8% | – | – | – | 11% | 12% | 23.7% | -12% | 26% | 46%
19 | O=C(c1ccccc1)C(Br)[N+](=O)[O-] (stereo not drawn) | 99% (active) | 99% (active) | 99.7% (active) | 99% (active) | 99% (active) | 99.7% (active) | 99% (active) | 100% (active) | 99.7% (active) | – | – | – | 99% (active) | 99% (active) | 99.7% (active) | 93% (active) | 99% (active) | 99.7% (active)
20 | C=[CH][Sn]([CH]=C)([O]c1cccc2cccnc12)[O]c1cccc2cccnc12 | 27% | 36% | 87.3% (active) | 25% | 34% | 92.7% (active) | 91% (active) | 98% (active) | 82.8% (active) | 87% (active) | 98% (active) | 89.8% (active) | 30% | 60% | 87.7% (active) | – | – | –
21 | OC(c1cc2ccc(C(F)(F)F)cc2c2cc(C(F)(F)F)ccc12)C1CCCCN1 (stereo not drawn) | 85% (active) | 98% (active) | 89.6% (active) | 77% (active) | 98% (active) | 92% (active) | 96% (active) | 98% (active) | 88.9% (active) | – | – | – | 97% (active) | 97% (active) | 85.7% (active) | 44% | 97% (active) | 88.2% (active)
22 | O=[N+]([O-])C=C(c1ccccc1)c1ccccc1 | -23% | 93% (active) | 96.8% (active) | -12% | 89% (active) | 87.8% (active) | 7% | 86% (active) | 77.8% (active) | -1% | 90% (active) | 88% (active) | -12% | 94% (active) | 93.2% (active) | -20% | 63% | 76.8% (active)
